PINK1 modulator: changes PINK1 expression; PINK1 immunofluorescence, high-content cytometry, 24 h; 410,000 tested, 0.2% active; AID 624263; Potency, µM (titrated, usually from 76.6 µM), without a hit: top-dose activation (PINK1 increase), usual class: activators; active = well fitted activation curve with a large enough effect; inconclusive = small, poorly fitted or top-dose-only effect; cell line not stated here; also: % of control where 0% means no effect; nearly all actives have a fitted effect of over 65% in size
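Cells are seeded, rested 12 hours, then given compound at five concentrations or DMSO for 24 hours. After fixation, blocking and antibody staining, PINK1 amount and mitochondrial localization are scored; CCCP serves as control.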
Epigenetic derep: derepresses silenced GFP reporter in murine cells; 280,000 tested, 0.2% active; AID 1865; Potency, µM (top dose mostly 53.9 µM), for the others: top-dose GFP activation, usual class: activators; murine LDR cells, GFP reporter derepression, 30 h; also: % of control where 0% means no effect; nearly all actives have a fitted effect of over 60% in size
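Murine LDR cells carrying a silenced, genomically integrated CMV-driven GFP reporter were exposed to compound for 30 hours at 37 C. After PBS washes, GFP-positive cells (20–120 um objects) were counted by laser-scanning microplate cytometry.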
VP16 counter: inhibits Gal4-VP16 luciferase reporter, ROR gamma counter-screen | 310,000 tested, 3.5% active | Drosophila S2 Gal4-VP16 UAS-luciferase, luminescence, 20 h | AID 2546 | Potency, µM (doses to about 53.6 µM), without a hit: top-dose activity, negative = inhibition, most hits filed as inhibitors;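 also: Gal4-VP16 expression switched on by copper sulfate through the metallothionein promoter; % is scaled to controls: 0 for no effect and ±100 for the full control effect; nearly all actives have a fitted effect of over 50% in size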
ClpP mod: qHTS Assay for Activators of ClpP. ATP-dependent Clp protease proteolytic subunit (Bacillus subtilis (strain 168)), P80244. purified B. subtilis ClpP, FRET peptide cleavage, 20 min. Potency, µM (highest dose often 57.5 µM), for the others: at the highest dose activity change, negative = active. 340,000 tested, 1.9% active. AID 651965, 2013; active = well fitted falling curve with a large enough effect; inconclusive = small, poorly fitted or top-dose-only effect; inactive = no such curve, though single readings can be large or run the other way; also: the source files actives as falling curves though it sought activators and does not explain the sign; nearly all actives have a fitted effect of over 65% in size
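FRET quenching reversal measured ClpP activation: 10 microg/mL B. subtilis ClpP at pH 8 with the FRET-FV decapeptide, read at 430 nm after 320 nm excitation. The 20-min minus 0-min signal was scaled between DMSO/no-enzyme wells and ADEP (5.8 microM final).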
RORg inh: ROR gamma (mouse) transcription inhibition | P51450 | Drosophila S2 Gal4-RORgamma UAS-luciferase reporter, 20 h | Potency, µM (highest dose often 53.6 µM), for inactives: at the top dose activity change, negative = inhibition, most hits filed as inhibitors | 310,000 tested, 5.4% active | AID 2551; also: % is scaled to controls: 0 for no effect and ±100 for the full control effect; nearly all actives have a fitted effect of over 60% in size
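Luciferase reporter read in Schneider cells carrying Gal4-RORγ (mouse) and UAS-Photinus luciferase; cells given compound 1 h before 700 uM copper sulfate induction, then incubated 20 h at ambient temperature.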
Sfp PPTase inh: inhibitors of Bacillus subtilis Sfp phosphopantetheinyl transferase. Q9F4F7. Biochemical Sfp PPTase activity, qHTS. Potency, µM, for inactives: largest response in the series, negative = inhibition, actives largely listed as inhibitors. 310,000 tested, 3.5% active;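 also: the enzyme is Sfp with the accession as filed and its product quenches rhodamine fluorescence; 0% = enzyme reaction without inhibitor and -100% = no enzyme wells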
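After 15 min at room temperature with compound, 15 nM Sfp received 5 uM rhodamine-CoA plus 12.5 uM BHQ-2-ybbR (50 mM Hepes pH 7.6, 10 mM MgCl2). Rate came from the fluorescence difference over 30 min, ex 525/em 598 nm.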
* = called active by the depositor; ? = inconclusive; / = not tested or not shown; [ ] = another dose, or the depositor's remark. A selection: hits, their analogues and other compounds. The true share with any hit is near 8.1%. Unless noted, calls follow the shape of the dose curve; as a rule, active = well fitted curve in the direction sought with a large enough effect; inconclusive = small, poorly fitted or top-dose-only effect, or another doubt; inactive = no such curve, though single readings can be large; an effect the other way counts as inactive or inconclusive. Potency is read from the fitted curve at half-maximal effect.

SMILES	PINK1 modulator	Epigenetic derep	VP16 counter	ClpP mod	RORg inh	Sfp PPTase inh
Cc1ccccc1OCc1ccc(-c2nc(C#N)c(NCCCN(C)C)o2)o1	1%	0%	/	4%	/	/
COc1ccc(C(=O)OCC(=O)NCc2ccco2)cc1OC	0%	0%	0%	-19%	-25%	0%
CCCn1c(C2CCCN2c2nc(-c3cccc(Br)c3)cs2)nc2cc(Cl)c(Cl)cc21 (stereo unspecified)	2%	/	5.6µM*	-2%	2.5µM*	-23%
Cc1cc(C)nc(SCCC(=O)N2CCOCC2)n1	-3%	-2%	-3%	1%	-6%	-10%
CN1/C(=C\C(=O)CSc2cccc[n+]2[O-])C(C)(C)c2ccccc21	-1%	?	?	/	7.1µM*	16µM*
CC1CCN(C(=O)CSc2nnc(CN3CCOCC3)n2-c2ccccc2)CC1	-1%[38.3 µM]	-1%	-6%	1%	-8%	71µM*
CC1=Nn2c(nnc2-c2cc(-c3ccccc3)n[nH]2)SC1	2%	2%	-1%	-1%	35%	-1%
COC(=O)c1ccc(C2c3c(oc4ccc(C)cc4c3=O)C(=O)N2Cc2ccc3c(c2)OCO3)cc1 (stereo unspecified)	1%	-1%	/	-14%	/	/
O=C1NN(c2ccc(F)cc2)C(=O)/C1=C\C=C\c1ccco1	2%	-1%	?	-1%	1.1µM*	-8%
Cn1nccc1-c1cc(Cl)cc(Cl)c1O	-1%	0%	32µM*	/	?	3%
O=C(c1cccs1)N(Cc1ccccn1)Cc1ccco1	0%[38.3 µM]	1%	1%	0%	?	79µM*
CCN(CC)S(=O)(=O)c1ccc(/C(O)=C(\C#N)c2nc3ccccc3n2C)cc1	/	1%	5.6µM*	1%	2.8µM*	25%
Cc1nc(NC2CCCCC2)c2nc(-c3ccccc3)n(C(C)CN(C)C)c2n1 (stereo unspecified)	/	1%	-1%	/	10µM*	6%
CC(C)CC(=O)NCc1ccc2[nH]c3c(c2c1)CCCC3	1%	3%	-22%	-15%	45%	6%
CCNc1nc(NCC)nc(N/N=C/c2ccc([N+](=O)[O-])o2)n1	9%	1%	-10%	1%	?	-11%
COc1ccc(OC)c(NC(=O)NC2CCCCCCC2)c1	6%	/	-12%	1%	-10%	13%
CCOC(=O)N1CCc2c(sc(NCc3cccs3)c2C(=O)Nc2cc(Cl)ccc2OC)C1	5%	0%	/	-7%	/	/
CCC(C(=O)Nc1nccs1)(C(F)(F)F)C(F)(F)F	10%[38.3 µM]	-1%	7.9µM*	-2%	7.1µM*	6%
Cc1ccc(C(=O)Nc2nc3ccccc3c(=O)s2)cc1	11%[38.3 µM]	15%	?	-1%	14µM*	56µM*
CCCc1cc(=O)[nH]c2nnc(SCC(=O)Nc3cccc(C)c3)n12	-8%	2%	/	2%	/	/
CCC(C)NC(=O)C1CCN(S(=O)(=O)c2ccc3c(ccn3CC)c2)CC1 (stereo unspecified)	3%	0%	/	-7%	/	/
C#CCn1c(/C=C/c2ccc(Cl)cc2)nc2ccccc21	-1%	-4%	/	4%	/	/
O=C(COc1ccccc1)Nc1nnc(-c2ccc(Cl)s2)o1	0%	-1%	20µM*	?	13µM*	6%
CC1=C(C(=O)OCC2CCCO2)C(c2ccncc2)C2=C(CCCC2=O)N1 (stereo unspecified)	2%	-1%	-5%	22µM*	-14%	16%
CCOC(=O)c1c(O)c(O)c(C(=O)OCC)n1-c1ccccc1	1%	0%	30%	1%	-6%	32µM*
SMILES	PINK1 modulator	Epigenetic derep	VP16 counter	ClpP mod	RORg inh	Sfp PPTase inh
Cc1cccc(C)c1NC(=O)Cn1c(=O)n(Cc2ccccc2)c(=O)c2c(C)c(C(=O)N(C)C)sc21	0%	-1%	/	-5%	/	/
CC(=O)Nc1ccc(OCC(O)Cn2c(CO)nc3ccccc32)cc1 (stereo unspecified)	1%	0%	-14%	2%	1%	19%
N#C/C(=C/c1ccc(-c2ccccc2)o1)c1nc(-c2cccs2)cs1	9%	2%	0.1µM*	1%	?	-10%
O=C1/C(=C\c2cccc([N+](=O)[O-])c2O)SC(=S)N1Cc1ccccc1	?	/	16µM*	-1%	-63%	?
O=C(NNC(=S)NCc1ccccc1)c1ccc(Br)cc1	2%	/	-2%	/	7.9µM*	16%
COc1ccc(CCC(=O)NNC(=O)c2cc(Cl)ccc2OC)cc1	2%	/	-1%	/	-3%	15%
CCCCOc1ccc(-c2nn(-c3ccccc3)cc2C2NC(=O)NC(C)=C2C(=O)OCC)cc1 (stereo unspecified)	-1%	-2%	/	-9%	/	/
Cc1ccc(C)c(NC(=O)Cn2cnc3nc4c(cc3c2=O)CCCC4)c1	0%	1%	/	-4%	/	/
CCOc1ccccc1CNC(=O)C1CCN(S(=O)(=O)c2c(C)noc2/C=C/c2ccc(C)cc2)CC1	0%	-2%	/	?	/	/
COC(=O)c1ccc(NC(=O)CN(C2CCCCC2)S(C)(=O)=O)cc1	3%	0%	5%	0.71µM*	-23%	20%
COc1ccc2c(C)c(Cc3ccccc3)c(=O)oc2c1OC	1%	-2%	-7%	4%	26%	-19%
N#Cc1ccc(C23CC4CC(CC(C4)C2)C3)[nH]c1=O	-1%	-10%	-5%	16µM*	-1%	10%
O=C(N/N=C\c1ccc(Cl)s1)c1cccs1	-1%	0%	5.6µM*	-7%	5.6µM*	-1%
CCOC(=O)c1c(C(F)(F)F)cc(-c2ccc(F)cc2)nc1C	?	-1%	7%	1%	19%	0%
CCC(C)c1ccc(NC(=S)NCCn2cc(Br)cn2)cc1 (stereo unspecified)	24%	0%	11µM*	/	2.2µM*	12%
CC(SC1=NCCS1)C(=O)Nc1nnc(-c2ccc(Br)cc2)s1 (stereo unspecified)	0%	2%	10µM*	-9%	8.9µM*	26%

Screening results: PubChem BioAssay, National Center for Advancing Translational Sciences (NCATS)
